BL2 CD40 inh – inhibitors of CD40-induced NF-kB signaling, primary screen, BL2 cells, luciferase reporter, single point; 83,000 compounds, 0.94% hits; inhibition, % at 10 µM; CD40L-induced, 4 h; AID 1053188, 2014;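 active = mean inhibition of at least 50% with a set share of replicates also reaching that level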;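 note: 0% = neutral control wells and 100% = IKK inhibitor VII at 50 µM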
* marks the source's active call; other numbers are inactive results; [ ] = dose if it differs, or a comment. The sample as a whole holds a higher share of hits than the screen did.

How did COc1cccc(-c2cccc(-c3nc(C(=O)NCC(F)(F)F)cc4c3[C@@H](CCO)N([S@](=O)C(C)(C)C)C4)c2)c1 do in these assays?
BL2 CD40 inh: 5

How did c1ccc(-c2nc(-c3ccccn3)no2)cc1 do in these assays?
BL2 CD40 inh: 87*

How did N#C[C@@H]1[C@H](c2ccc(-c3ccccc3F)cc2)[C@H](CO)N1C(=O)c1ccccn1 do in these assays?
BL2 CD40 inh: 49[25 µM]

What do the screens show for `COc1ccc(CNC(=O)N(C)C[C@H]2OCc3ccccc3-c3ccccc3C(=O)N([C@@H](C)CO)C[C@@H]2C)cc1`?
BL2 CD40 inh: -10[25 µM]

What do the screens show for `C[C@@H]1CN([C@H](C)CO)C(=O)c2c(c3ccccc3n2C)-c2ccccc2CO[C@@H]1CN(C)C(=O)c1cc(Cl)cc(Cl)c1`?
BL2 CD40 inh: 60*[25 µM]

What do the screens show for `O=C1C(=C(I)I)c2ccccc2-c2ccccc21`?
BL2 CD40 inh: 106*

Results for CO[C@H]1CN(C)C(=O)c2cc(NC(=O)C3CC3)ccc2OC[C@@H](C)N(C(=O)C2CCOCC2)C[C@@H]1C ?
BL2 CD40 inh: -12

Results for C[C@@H]1CN([C@H](C)CO)C(=O)CCCn2nncc2CO[C@@H]1CN(C)Cc1ccc2c(c1)OCCO2 ?
BL2 CD40 inh: 3

Results for COc1ccccc1NC(=O)N1C[C@@H](O)COC[C@@H]2O[C@H](CC(=O)NCCc3ccncc3)CC[C@H]21 ?
BL2 CD40 inh: -4[25 µM]

What do the screens show for `C[C@@H]1CN(C)C(=O)Cc2cc(N(C)C)ccc2O[C@@H]1CN(C)S(C)(=O)=O`?
BL2 CD40 inh: 3

Results for CCCNC(=O)N1[C@H](CO)[C@H](c2ccccc2)[C@H]1CNC(C)=O ?
BL2 CD40 inh: 2

What do the screens show for `O=C(Cc1ccncc1)Nc1ccc2c(c1)[C@@H]1C[C@H](CC(=O)NC3CCCC3)O[C@@H](CO)[C@@H]1O2`?
BL2 CD40 inh: 9

How did O=C(C[C@H]1C[C@@H]2c3cc(NC(=O)C4CCOCC4)ccc3O[C@@H]2[C@@H](CO)O1)NC1CCCC1 do in these assays?
BL2 CD40 inh: 2

How did OCCOCCN1CCN(C2=Nc3ccccc3Sc3ccccc32)CC1 do in these assays?
BL2 CD40 inh: 0

What do the screens show for `O=C(NCC[C@@H]1CC[C@@H](NS(=O)(=O)Cc2ccccc2)[C@@H](CO)O1)C1CCCC1`?
BL2 CD40 inh: 3

Results for Cc1ccc(C)c(C(=O)NCCN(C)C)c1 ?
BL2 CD40 inh: 7

What do the screens show for `Cc1cc(C(=O)COC(=O)Cc2ccc(Cl)cc2)c(C)n1C`?
BL2 CD40 inh: -9

What do the screens show for `COc1cccc(C#Cc2ccc([C@H]3[C@@H](C#N)N(C(=O)c4ccccn4)[C@@H]3CO)cc2)c1`?
BL2 CD40 inh: 53*[25 µM]

How did CCCN(CC(=O)Nc1ccccc1OC)C(=O)c1ccccn1 do in these assays?
BL2 CD40 inh: -2

What do the screens show for `O=C(CCN1CCCCC1)NCC[C@H]1CC[C@H](NC(=O)C2CCCCC2)[C@H](CO)O1`?
BL2 CD40 inh: 11

What do the screens show for `O=C(C[C@@H]1C[C@H]2c3cc(NC(=O)Nc4ccccc4)ccc3O[C@H]2[C@@H](CO)O1)NCCN1CCCCC1`?
BL2 CD40 inh: -7[25 µM]

Results for C/C=C/c1ccc([C@@H]2[C@H]3CN(Cc4ccc(F)cc4)CC(=O)N3[C@H]2CO)cc1 ?
BL2 CD40 inh: 8[25 µM]

How did O=C(NC[C@@H]1[C@@H](c2ccccc2)[C@@H](CO)N1Cc1cccnc1)C1CCCC1 do in these assays?
BL2 CD40 inh: 3

What do the screens show for `COc1cccc(-c2ccc3c(c2)[C@H]2[C@H](CCN2C(=O)NC2CCCCC2)[C@H](CO)N3C)c1`?
BL2 CD40 inh: 8

How did CC1(C)C2CCC1(C)C(OCC[N+](C)(C)CC(=O)OC1CCCCC1)C2 (stereo not drawn) do in these assays?
BL2 CD40 inh: 57*

How did Cn1cccc1/C=N/NC(N)=S do in these assays?
BL2 CD40 inh: 4

What do the screens show for `CC=Cc1ccc2n(c1=O)C[C@H]1[C@H](CO)[C@@H](C(=O)NC3CCCCC3)N(CCC)[C@@H]21` (mixture of isomers)?
BL2 CD40 inh: -7

How did C/C=C/c1ccc([C@H]2[C@@H](CO)N(CCC)[C@@H]2CN(CC)C(=O)c2ccccn2)cc1 do in these assays?
BL2 CD40 inh: 8[25 µM]

How did CCOC(=O)c1ccc(NS(C)(=O)=O)cc1 do in these assays?
BL2 CD40 inh: -3

How did COc1ccc(OC)c(-c2oc3ccccc3c(=O)c2O)c1 do in these assays?
BL2 CD40 inh: -75

Results for NCCOc1ccc(C23CC4CC(CC(C4)C2)C3)cc1 ?
BL2 CD40 inh: 104*

What do the screens show for `O=C(COC(=O)CCN1C(=O)c2cccc([N+](=O)[O-])c2C1=O)NCc1ccccc1`?
BL2 CD40 inh: 6

Results for CCCNC(=O)N1[C@H](CO)[C@H](c2ccc(C3=CCCCC3)cc2)[C@@H]1CNC(C)C ?
BL2 CD40 inh: 10

How did Cc1ccc(S(=O)(=O)N2CC=C(N)N2)cc1 do in these assays?
BL2 CD40 inh: -2

What do the screens show for `CC(C)[C@H](C)NC(=O)N(C)C[C@@H]1OCc2ccccc2-c2c(n(C)c3ccccc23)C(=O)N([C@@H](C)CO)C[C@H]1C`?
BL2 CD40 inh: -1

How did O=C(CCCN1C(=O)c2cccc3cccc(c23)C1=O)OCC(=O)N1CCCCC1 do in these assays?
BL2 CD40 inh: -3

Results for C[C@@H]1CN([C@@H](C)CO)C(=O)c2c(c3ccccc3n2C)-c2ccccc2CO[C@H]1CN(C)Cc1ccc(C(=O)O)cc1 ?
BL2 CD40 inh: -7

What do the screens show for `COc1ccc(S(=O)(=O)N2[C@@H]3CNC[C@H]2C3c2ccc(-c3cccc(C)c3)cc2)cc1` (stereo partly drawn)?
BL2 CD40 inh: -3

What do the screens show for `COc1ccccc1-c1ccc([C@@H]2[C@@H](CO)N(C(=O)C3CCOCC3)[C@H]2C#N)cc1`?
BL2 CD40 inh: -6[25 µM]

Results for C[C@@H]1CN([C@@H](C)CO)C(=O)CCCn2cc(nn2)CO[C@@H]1CN(C)Cc1ccc2c(c1)OCCN2C ?
BL2 CD40 inh: -8[25 µM]

What do the screens show for `C[C@@H]1CN(C)C(=O)c2cccc(N)c2O[C@H]1CN(C)S(C)(=O)=O`?
BL2 CD40 inh: 3

How did CC(C)C(Cl)=NOC(=O)Nc1ccc(S(N)(=O)=O)cc1 do in these assays?
BL2 CD40 inh: 112*

Results for C[C@@H]1CN([C@@H](C)CO)C(=O)c2c(c3ccccc3n2C)-c2ccccc2CO[C@@H]1CN(C)S(=O)(=O)c1cn(C)cn1 ?
BL2 CD40 inh: -3[25 µM]

What do the screens show for `N#C[C@@H]1[C@@H](c2ccccc2C2=CCCCC2)[C@H](CO)N1S(=O)(=O)c1ccccc1`?
BL2 CD40 inh: 6[25 µM]

How did COc1ccc(C#Cc2ccc([C@@H]3[C@H]4CN(C(=O)Nc5cccc(F)c5)CCCCN4[C@H]3CO)cc2)cc1 do in these assays?
BL2 CD40 inh: 5[25 µM]

Results for O=C(C1CCC1)N1C[C@@H]2[C@H](c3ccccc31)[C@H](CO)N2C(=O)Nc1cccc(F)c1 ?
BL2 CD40 inh: 16[25 µM]

Results for COc1cc(CNCCc2c[nH]c3ccccc23)cc(Cl)c1OCC(N)=O ?
BL2 CD40 inh: 47*

Results for Nc1ccc(-c2cccc3c(=O)cc(N4CCOCC4)oc23)cc1 ?
BL2 CD40 inh: 58*[25 µM]

Results for O=C(NCC[C@@H]1CC[C@@H](NS(=O)(=O)c2cccc(F)c2)[C@H](CO)O1)C1CCCC1 ?
BL2 CD40 inh: 3

What do the screens show for `C[C@H]1CN([C@@H](C)CO)C(=O)c2ccccc2-c2ccccc2CO[C@H]1CN(C)C(=O)c1cc(Cl)cc(Cl)c1`?
BL2 CD40 inh: -7[25 µM]
